About 83,000 compounds went through this panel and 20% of them were active in at least one assay; those are over-represented in the sample as a whole.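 Negative percent growth values reflect cell death: -40 means 40% of the cells present at the start died, and -100 means all died.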 Values without a mark were called inactive. The source made the active and inactive calls. How the source made its calls: active means growth percent below 10; inactive means the rest.
Tests used:
Test in all cases: NCI-60 one-dose screen, 48 h (100 = growth as untreated, 0 = no growth, -100 = all killed)
Details in all cases: 10 µM unless noted
[1] = system: NCI-H23 lung
[2] = system: NCI-H226 lung
[3] = system: NCI-H322M lung
[4] = system: HOP-62 NSCLC
[5] = system: NCI-H460 lung
[6] = system: HOP-92 NSCLC
[7] = system: NCI-H522 lung
[8] = system: A549/ATCC NSCLC
[9] = system: 786-0 renal
[10] = system: COLO 205 colon

| Structure (SMILES) | growth [1] | growth [2] | growth [3] | growth [4] | growth [5] | growth [6] | growth [7] | growth [8] | growth [9] | growth [10] |
| --- | --- | --- | --- | --- | --- | --- | --- | --- | --- | --- |
| c1ccc(-c2cn3c(ccc4ccccc43)n2)cc1 | 70.5% | 79% | 77.5% | 68.4% | 20.6% | 65.6% | 44.5% | 47.1% | 81.7% | 41.9% |
| C#Cc1cccc(NC(=O)Nc2cccc(NC(=O)CCl)c2)c1 | -82.8% [8.25 µM] (active) | -12.1% [8.25 µM] (active) | 88.9% [8.25 µM] | 36.1% [8.25 µM] | -32.2% [8.25 µM] (active) | -53.1% [8.25 µM] (active) | -37.5% [8.25 µM] (active) | 56.8% [8.25 µM] | -65.1% [8.25 µM] (active) | -51.3% [8.25 µM] (active) |
| COc1cc(C2=C(c3cn(C)c4ccccc34)COC2=O)cc(OC)c1OC | 14.2% | 15.3% | 26.6% | 31.7% | 3.03% (active) | 19.1% | 3.38% (active) | 18.4% | 20.9% | -4.65% (active) |
| CCCCCN1C=C/C(=C\C(=O)N(C)c2ccc(OC(F)(F)F)cc2)c2ccccc21 | 87.1% | 95% | 99.6% | 90.8% | 101% | 98.1% | 78.5% | 91.3% | 99.4% | 104% |
| COc1cc(C(=O)Nc2cc3c(cc2Oc2cc(C)cc(C)c2)C(=O)N(C)[C@@H](CC(=O)N(C)O)C(=O)N3)c(Br)c(OC)c1OC | -20.4% (active) | -17.2% (active) | -32.5% (active) | -15.7% (active) | -14.7% (active) | -16.4% (active) | -43.1% (active) | -4.48% (active) | -38.5% (active) | -17.9% (active) |
| COc1ccc(/C=C(\C#N)n2nc3cccc(F)c3n2)cc1 | 101% | 96.9% | 98.6% | 105% | 106% | 96.1% | 93% | 98.1% | 96.6% | 115% |
| CCN1C(=O)N(CC)C2Nn3c(s/c(=C\c4ccc(OC)cc4)c3=O)=NC21 (stereo not given) | 76.3% | 85.1% | 82.6% | 55.8% | 32.2% | 75.4% | 12.2% | 50.7% | 34.6% | 31.7% |
| NCCCCCCNc1cc(-c2cccc(OC(F)(F)F)c2)nc2ccc(N3CCCC3)cc12 | 0.0621% (active) | 81.2% | -13.1% (active) | -33.3% (active) | -91.8% (active) | 39.3% | -44.5% (active) | 16.6% | -65.2% (active) | -62.1% (active) |
| NC1=NN=C(N)C1=Cc1cc2ccccc2n2nnnc12 | 99% | 100% | 105% | 96.8% | 105% | 87.4% | 95% | 103% | 93.9% | 99.7% |
| CC(=O)[C@@H]1CC[C@]2(C(N)=O)CC[C@]3(C)[C@H](CC[C@@H]4[C@@]5(C)CCCNC(C)(C)[C@@H]5CC[C@]43C)[C@@H]12 | 93.7% | 99.6% | 96.3% | 98.3% | 86.2% | 81.7% | 107% | 83.3% | 88.9% | 86.6% |
| Cc1ccc(NC(=O)Cc2ccc(/C=C/C(=O)c3ncc[nH]3)cc2)cc1 | 41.6% | 89.7% | 63.9% | 43.4% | 7.31% (active) | 82% | 43.6% | 62.1% | 29.7% | 49.2% |

From PubChem BioAssay (NCI)
